# Assays:
# Experiment in all cases: cross-link between two proteins; cross-linking mass spectrometry
# Gamma-enolase = Gamma-enolase (UniProt P17183)
# [1] = biological target: Gamma-soluble NSF attachment protein (UniProt Q9CWZ7)
# Glutamate receptor 2 = Glutamate receptor 2 (UniProt P23819)
# [2] = biological target: Glyceraldehyde-3-phosphate dehydrogenase (UniProt P16858)
# [3] = biological target: Guanine nucleotide-binding protein G(I)/G(S)/G(O) subunit gamma-5 (UniProt P63218)
# [4] = biological target: Guanine nucleotide-binding protein G(I)/G(S)/G(T) subunit beta-1 (UniProt P62874)
# Sequence of Guanine nucleotide-binding protein G(I)/G(S)/G(T) subunit beta-1 (P62874 whole entry): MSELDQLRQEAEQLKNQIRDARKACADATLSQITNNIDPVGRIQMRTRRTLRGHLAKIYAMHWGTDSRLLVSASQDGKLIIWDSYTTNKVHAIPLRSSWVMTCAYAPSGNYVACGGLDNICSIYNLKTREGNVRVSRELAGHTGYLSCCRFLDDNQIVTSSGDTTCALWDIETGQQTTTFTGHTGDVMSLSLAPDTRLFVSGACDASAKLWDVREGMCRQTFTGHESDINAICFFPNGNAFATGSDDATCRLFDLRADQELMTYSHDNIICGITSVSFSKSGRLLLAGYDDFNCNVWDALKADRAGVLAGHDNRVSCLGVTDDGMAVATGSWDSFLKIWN
# [5] = biological target: Guanine nucleotide-binding protein subunit beta-4 (UniProt Q9HAV0)
# [6] = biological target: Heat shock cognate 71 kDa protein (UniProt P11142)
# Sequence of Heat shock cognate 71 kDa protein (UniProt P11142) (P11142 whole entry): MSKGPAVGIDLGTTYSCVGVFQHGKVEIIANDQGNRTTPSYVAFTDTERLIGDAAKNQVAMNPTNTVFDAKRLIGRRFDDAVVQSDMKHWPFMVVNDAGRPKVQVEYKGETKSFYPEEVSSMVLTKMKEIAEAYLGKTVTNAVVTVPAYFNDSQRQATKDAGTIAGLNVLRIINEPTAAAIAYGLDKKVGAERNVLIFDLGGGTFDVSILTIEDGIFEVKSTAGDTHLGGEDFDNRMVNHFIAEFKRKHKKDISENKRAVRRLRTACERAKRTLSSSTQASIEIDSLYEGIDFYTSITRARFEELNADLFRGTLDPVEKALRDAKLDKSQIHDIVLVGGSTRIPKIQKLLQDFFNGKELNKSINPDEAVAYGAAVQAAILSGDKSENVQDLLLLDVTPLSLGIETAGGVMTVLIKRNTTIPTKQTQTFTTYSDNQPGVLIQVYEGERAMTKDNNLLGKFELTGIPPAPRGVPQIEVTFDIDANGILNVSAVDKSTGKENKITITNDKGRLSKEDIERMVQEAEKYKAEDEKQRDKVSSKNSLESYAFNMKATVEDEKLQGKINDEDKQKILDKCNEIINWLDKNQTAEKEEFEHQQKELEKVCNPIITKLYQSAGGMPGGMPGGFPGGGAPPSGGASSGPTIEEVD
# [7] = biological target: Heat shock cognate 71 kDa protein (UniProt P63017)
# [8] = biological target: Hemoglobin subunit beta-1 (UniProt P02088)
# Sequence of Hemoglobin subunit beta-1 (P02088 whole entry): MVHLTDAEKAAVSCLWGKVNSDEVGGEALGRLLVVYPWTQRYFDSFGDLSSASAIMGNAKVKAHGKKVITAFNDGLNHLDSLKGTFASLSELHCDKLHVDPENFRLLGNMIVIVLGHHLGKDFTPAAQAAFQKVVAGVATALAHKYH
# Histone H2B type 1-H = Histone H2B type 1-H (UniProt Q93079)
# [9] = biological target: Hyaluronan and proteoglycan link protein 1 (UniProt Q9QUP5)
# Sequence of Hyaluronan and proteoglycan link protein 1 (Q9QUP5 whole entry): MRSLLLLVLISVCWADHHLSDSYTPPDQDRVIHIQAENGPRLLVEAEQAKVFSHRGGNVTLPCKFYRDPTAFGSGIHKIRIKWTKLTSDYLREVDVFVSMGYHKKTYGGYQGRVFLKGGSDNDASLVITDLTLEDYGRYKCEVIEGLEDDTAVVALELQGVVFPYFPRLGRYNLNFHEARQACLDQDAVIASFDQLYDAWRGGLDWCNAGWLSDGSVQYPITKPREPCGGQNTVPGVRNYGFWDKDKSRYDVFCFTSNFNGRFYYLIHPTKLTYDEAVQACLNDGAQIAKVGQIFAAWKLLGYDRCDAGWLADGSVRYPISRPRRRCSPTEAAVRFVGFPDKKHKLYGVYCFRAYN
# [10] = biological target: Insulin-like growth factor 1 receptor (UniProt Q60751)
# Intersectin-1 = Intersectin-1 (UniProt Q9Z0R4)
# [11] = biological target: Kinesin heavy chain isoform 5C (UniProt P28738)
# Kinesin light chain 2 = Kinesin light chain 2 (UniProt O88448)
# Sequence of Kinesin light chain 2 (O88448 whole entry): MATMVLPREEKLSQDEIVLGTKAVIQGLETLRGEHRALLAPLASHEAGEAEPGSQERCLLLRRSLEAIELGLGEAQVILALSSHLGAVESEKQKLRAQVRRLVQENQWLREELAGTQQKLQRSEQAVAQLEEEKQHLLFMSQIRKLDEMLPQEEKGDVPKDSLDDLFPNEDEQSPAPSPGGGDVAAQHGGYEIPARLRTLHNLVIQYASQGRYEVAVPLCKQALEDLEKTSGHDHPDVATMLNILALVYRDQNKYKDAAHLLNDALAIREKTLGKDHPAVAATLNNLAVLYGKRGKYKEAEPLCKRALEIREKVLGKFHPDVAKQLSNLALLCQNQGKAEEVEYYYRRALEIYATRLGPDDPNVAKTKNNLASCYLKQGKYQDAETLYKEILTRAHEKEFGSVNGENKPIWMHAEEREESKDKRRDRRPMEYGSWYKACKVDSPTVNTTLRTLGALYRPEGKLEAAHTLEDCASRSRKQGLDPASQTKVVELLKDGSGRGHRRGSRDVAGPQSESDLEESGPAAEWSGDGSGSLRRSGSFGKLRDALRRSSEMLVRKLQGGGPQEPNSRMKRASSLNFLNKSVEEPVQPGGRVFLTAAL
# [12] = biological target: Lanosterol 14-alpha demethylase (UniProt Q16850)
# Sequence of Lanosterol 14-alpha demethylase (Q16850 whole entry): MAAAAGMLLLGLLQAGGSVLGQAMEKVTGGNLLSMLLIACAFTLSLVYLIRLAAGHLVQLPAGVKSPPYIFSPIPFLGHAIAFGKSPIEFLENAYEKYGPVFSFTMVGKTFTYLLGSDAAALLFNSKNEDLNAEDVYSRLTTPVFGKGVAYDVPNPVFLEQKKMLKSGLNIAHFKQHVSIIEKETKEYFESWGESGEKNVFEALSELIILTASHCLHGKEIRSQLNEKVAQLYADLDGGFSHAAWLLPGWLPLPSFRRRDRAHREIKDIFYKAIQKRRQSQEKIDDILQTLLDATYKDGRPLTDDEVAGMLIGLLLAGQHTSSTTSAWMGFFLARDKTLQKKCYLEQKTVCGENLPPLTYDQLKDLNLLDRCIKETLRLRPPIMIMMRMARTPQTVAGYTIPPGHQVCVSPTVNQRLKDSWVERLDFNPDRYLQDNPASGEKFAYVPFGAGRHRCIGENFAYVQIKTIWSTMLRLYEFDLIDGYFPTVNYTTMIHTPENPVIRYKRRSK
# [13] = biological target: Lysocardiolipin acyltransferase 1 (UniProt Q6UWP7)
# Sequence of Membrane-associated progesterone receptor component 1, O00264 (O00264 whole entry): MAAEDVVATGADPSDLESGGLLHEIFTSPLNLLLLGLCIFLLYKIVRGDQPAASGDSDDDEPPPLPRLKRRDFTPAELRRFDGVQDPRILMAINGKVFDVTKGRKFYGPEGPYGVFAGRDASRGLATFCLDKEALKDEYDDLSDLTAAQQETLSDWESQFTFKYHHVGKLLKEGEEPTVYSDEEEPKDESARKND
# Sequence of Guanine nucleotide-binding protein G(I)/G(S)/G(O) subunit gamma-5 (P63218 whole entry): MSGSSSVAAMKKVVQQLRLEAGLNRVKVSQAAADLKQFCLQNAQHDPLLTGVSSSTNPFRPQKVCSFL
# Sequence of Heat shock protein HSP 90-beta, P08238 (P08238 whole entry): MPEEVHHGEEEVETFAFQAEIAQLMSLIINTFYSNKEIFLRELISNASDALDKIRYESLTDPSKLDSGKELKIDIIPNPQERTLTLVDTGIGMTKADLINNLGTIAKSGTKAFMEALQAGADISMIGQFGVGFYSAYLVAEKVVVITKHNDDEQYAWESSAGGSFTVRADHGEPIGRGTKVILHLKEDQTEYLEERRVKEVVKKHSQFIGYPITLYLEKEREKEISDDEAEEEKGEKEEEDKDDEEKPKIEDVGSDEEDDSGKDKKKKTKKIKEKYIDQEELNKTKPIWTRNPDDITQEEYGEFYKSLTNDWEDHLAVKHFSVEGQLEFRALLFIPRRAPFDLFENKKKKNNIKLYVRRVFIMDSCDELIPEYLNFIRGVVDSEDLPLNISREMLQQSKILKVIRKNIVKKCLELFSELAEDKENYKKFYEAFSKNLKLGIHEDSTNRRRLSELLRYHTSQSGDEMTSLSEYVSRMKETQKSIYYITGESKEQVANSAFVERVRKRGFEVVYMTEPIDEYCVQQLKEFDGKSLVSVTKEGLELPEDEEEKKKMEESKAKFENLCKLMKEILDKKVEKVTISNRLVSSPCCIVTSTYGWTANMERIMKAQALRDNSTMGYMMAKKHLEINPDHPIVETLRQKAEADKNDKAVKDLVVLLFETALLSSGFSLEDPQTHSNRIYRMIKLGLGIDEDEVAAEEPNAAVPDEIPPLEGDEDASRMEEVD
# Sequence of Glyceraldehyde-3-phosphate dehydrogenase (P16858 whole entry): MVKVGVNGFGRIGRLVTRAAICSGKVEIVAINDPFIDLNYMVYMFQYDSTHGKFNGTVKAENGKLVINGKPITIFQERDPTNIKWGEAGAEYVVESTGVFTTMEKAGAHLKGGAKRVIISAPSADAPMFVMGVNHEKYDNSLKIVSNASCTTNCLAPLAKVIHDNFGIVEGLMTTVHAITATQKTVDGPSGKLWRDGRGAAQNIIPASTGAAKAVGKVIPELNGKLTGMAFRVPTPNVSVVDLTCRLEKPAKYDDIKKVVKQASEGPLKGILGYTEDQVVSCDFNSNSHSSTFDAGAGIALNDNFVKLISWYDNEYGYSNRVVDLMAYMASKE
# Sequence of Hemoglobin subunit alpha, P01942 (P01942 whole entry): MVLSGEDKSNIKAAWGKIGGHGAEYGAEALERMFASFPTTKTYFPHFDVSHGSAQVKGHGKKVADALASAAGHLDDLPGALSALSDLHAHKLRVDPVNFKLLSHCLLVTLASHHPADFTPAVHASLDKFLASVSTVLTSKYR
# Sequence of Glutamate receptor 2 (P23819 whole entry): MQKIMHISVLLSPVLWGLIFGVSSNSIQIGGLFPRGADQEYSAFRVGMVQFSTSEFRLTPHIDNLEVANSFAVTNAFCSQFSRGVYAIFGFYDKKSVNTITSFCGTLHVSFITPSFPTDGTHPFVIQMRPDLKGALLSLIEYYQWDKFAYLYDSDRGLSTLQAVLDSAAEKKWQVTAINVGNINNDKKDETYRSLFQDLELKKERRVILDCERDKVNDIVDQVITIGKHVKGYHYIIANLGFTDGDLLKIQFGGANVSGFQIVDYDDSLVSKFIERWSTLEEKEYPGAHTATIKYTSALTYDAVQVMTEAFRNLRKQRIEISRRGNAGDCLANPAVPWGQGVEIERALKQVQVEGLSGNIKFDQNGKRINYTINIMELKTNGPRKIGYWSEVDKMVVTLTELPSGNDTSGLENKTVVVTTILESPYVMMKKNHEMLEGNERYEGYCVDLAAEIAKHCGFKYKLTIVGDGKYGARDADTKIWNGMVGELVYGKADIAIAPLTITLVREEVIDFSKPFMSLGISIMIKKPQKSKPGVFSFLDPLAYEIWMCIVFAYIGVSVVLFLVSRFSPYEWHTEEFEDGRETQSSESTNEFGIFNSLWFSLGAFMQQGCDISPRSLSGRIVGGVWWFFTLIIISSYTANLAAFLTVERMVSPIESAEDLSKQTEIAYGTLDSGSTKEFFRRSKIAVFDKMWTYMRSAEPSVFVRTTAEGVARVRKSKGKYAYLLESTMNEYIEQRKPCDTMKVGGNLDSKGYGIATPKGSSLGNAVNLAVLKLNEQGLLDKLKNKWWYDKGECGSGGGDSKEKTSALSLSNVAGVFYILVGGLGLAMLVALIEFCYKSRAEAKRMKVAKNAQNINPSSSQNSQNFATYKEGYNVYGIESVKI
substance,measurement,setting,value
"Alpha-enolase, P17182",listed as a hit,Gamma-enolase,yes
"Beta-soluble NSF attachment protein, P28663",listed as a hit,[1],yes
"DOMON domain-containing protein FRRS1L, B1AXV0",listed as a hit,Glutamate receptor 2,yes
"Fructose-bisphosphate aldolase A, P05064",listed as a hit,[2],yes
"Guanine nucleotide-binding protein G(I)/G(S)/G(T) subunit beta-2, P62879",listed as a hit,[3],yes
"Guanine nucleotide-binding protein G(I)/G(S)/G(O) subunit gamma-4, P50153",listed as a hit,[4],yes
"Guanine nucleotide-binding protein G(I)/G(S)/G(O) subunit gamma-5, P63218",listed as a hit,[5],yes
"Heat shock protein HSP 90-beta, P08238",listed as a hit,[6],yes
"Heat shock 70 kDa protein 4L, P48722",listed as a hit,[7],yes
"Hemoglobin subunit alpha, P01942",listed as a hit,[8],yes
"Programmed cell death protein 4, Q53EL6",listed as a hit,Histone H2B type 1-H,yes
"Neurocan core protein, P55066",listed as a hit,[9],yes
"Insulin receptor, P15208",listed as a hit,[10],yes
"Epidermal growth factor receptor substrate 15-like 1, Q60902",listed as a hit,Intersectin-1,yes
"Kinesin light chain 1, O88447",listed as a hit,[11],yes
same,listed as a hit,Kinesin light chain 2,yes
"Membrane-associated progesterone receptor component 1, O00264",listed as a hit,[12],yes
same,listed as a hit,[13],yes

# Source: PMC11024108
